# Experimental data from ChEMBL document CHEMBL4513216, “Probing the Open Global Health Chemical Diversity Library for Multistage-Active Starting Points for Next-Generation Antimalarials” (ACS Infect Dis, 2020).
# About 8,600 (12%) of roughly 69,000 compounds showed an effect of 50% or more. The sample holds strong results, similar compounds and a random draw of the others, so the mix is not that of the screen.
# Test system: Plasmodium berghei
# Experiment: Screen against P. berghei liver stage (PbLuc), transformed with Luciferase, at 10uM
# Format: functional, HepG2
# Details: tested at 10 uM
row,Structure (SMILES),INHIBITION [%]
1,Cc1cc(CN2C[C@@H]3COC[C@]3(CNC(=O)N3CCCC3)C2)no1,70.7
2,Cc1nc2c(C#N)cnn2c(C)c1CCC(=O)N(C)C(C)C(C)C (configuration not stated),62.8
3,Cc1cnn(CCNCC(=O)Nc2ccc(Cl)cn2)c1,-106
4,CCN(C)C(=O)Nc1cc(F)c(OC)cc1F,14.9
5,COCCN1CCc2cc(C(=O)O)c(-c3ccoc3)nc2CC1,42.7
6,CC(=O)N1CCCC1c1nnc2n1CCCCC2 (configuration not stated),-2.37
7,Cc1cccc(CN2CCN(C(=O)c3cc(C4CC4)[nH]n3)CC2)c1,-24.2
8,Cc1ccc(C(=O)N2CCN(Cc3cccs3)CC2)c(=O)[nH]1,3.865
9,CCOCCN1CCN(Cc2nc(CC(C)C)no2)CC1,53.575
10,O=S(=O)(Cc1ccccc1)c1nnc(N2CCCC2)s1,53.8
11,Cc1ccc(CN2CCCC3(CCN(S(C)(=O)=O)C3)C2)o1 (configuration not stated),22.7
12,Cc1nc(CNCC(C)c2nc3ccccc3o2)cs1 (configuration not stated),20
13,Cc1nc(CN2CCCC(N(C)CCOCC(F)(F)F)C2)no1 (configuration not stated),-13.5
14,CN(Cc1ccccc1)C(=O)Cn1nc(N2CCOCC2)ccc1=O,-28.7
15,CCOc1ccc(NC(=O)c2cc3c([nH]c2=O)CCC3)cc1,-29.6
16,Cc1ccnc(C2CCCN2C(=O)c2cnccn2)n1 (configuration not stated),3.91

row,Structure (SMILES),INHIBITION [%]
1,CN(Cc1cn(CC2CCNCC2)nn1)CC1CCCCO1 (configuration not stated),-1.04
2,CC(=O)N1CC[C@H]2OCC[C@@H](C(=O)Nc3cccnc3C)[C@@H]2C1,-1.28
3,CC(CO)CN(Cc1ccccc1)Cc1c[nH]cn1 (configuration not stated),9.55
4,O=C1CCOC[C@]2(CN(Cc3ccccc3)C[C@H]2c2ccccc2)N1,37.1
5,Cc1ccc(C(C)NC(=O)N2CCCN(CC(F)F)CC2)s1 (configuration not stated),60.9
6,Oc1cc(CC2COCCN(CC3(O)CCOCC3)C2)ncn1 (configuration not stated),6.26
7,Cn1ncc2c(=O)[nH]c(CN3CCCC3Cc3ccccc3)nc21 (configuration not stated),24
8,Cn1cc(CN2CCC3(CC2)CCN(Cc2ccccn2)CC3)cn1,41.2
9,Cc1ccc2cc(C(=O)NCCN3CCS(=O)(=O)CC3)c(C)nc2c1,74.7
10,COc1ccc(NC(=O)CCC(C)C)c(N2CCN(C(C)=O)CC2)n1,68.8
11,COc1cccc2c1OCC(NCCCOc1cccnc1)C2 (configuration not stated),14
12,NC(=O)c1cccc(OCC(=O)N2CCCC(n3ccnc3)C2)c1 (configuration not stated),36.1
13,COc1ccc(CNC(=O)c2nc3c(s2)CCN(C(C)=O)CC3)cc1,34.6
14,Cc1ccc(CN2CC3(CCN(S(=O)(=O)c4ccccc4)C3)C2)o1,12.4
15,CC(C)NC(=O)Cn1cc(OCc2ccc(F)cc2)c(=O)cc1CO,27.5
16,O=C(O)c1cc(C=Cc2ccc3ccccc3c2)ncn1,-57
